A short description of test [1]: APR_HepG2_CellLoss_72hr: Apredica 72-hour HepG2 Assay for Cell Loss (AID 2282915). The conditions noted are these: high-content imaging. Put shortly:
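HepG2 cells exposed 72 h to compound at 0.39–200 uM (10 concentrations, duplicate) in 0.5% DMSO. Fixed with 3.7% formaldehyde and Hoechst 33342-stained. Imaged at 20x; nuclear count gives cell number, fitted bidirectionally versus DMSO.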

A short description of test [2]: APR_HepG2_P-H2AX_72hr: Apredica 72-hour HepG2 Assay for H2AX Phosphorylation (AID 2282916).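 Note: phospho-histone H2A.x immunostain intensity per cell marking DNA damage.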 The conditions noted are these: imaging, actives raise or lower the signal. The essentials: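 HepG2; cpd 0.39–200 uM ×10 conc, duplicates; 0.5% DMSO; 72 hr. Fix 3.7% formaldehyde 30 min RT, 0.5% Triton X-100 10 min. Anti-phospho-H2A.x 1:200 + Hoechst 2 ug/mL, 60 min RT; ArrayScan imaging.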

Test [3] is described as follows: APR_HepG2_MitoMembPot_72hr: Apredica 72-hour HepG2 Assay for Mitochondrial Membrane Potential (AID 2282917). Particulars: imaging, actives raise or lower the signal. Put shortly: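 HepG2 cells dosed 72 hr with compound at 0.39–200 uM in duplicate, 0.5% v/v DMSO final. Mitochondria stained with 250 nM MitoTracker Red CMXRos for 30 min before formaldehyde fixation, imaged by high-content fluorescence; bidirectional fit versus DMSO.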

The nature of test [4]: APR_HepG2_MitoticArrest_72hr: Apredica 72-hour HepG2 Assay for Mitotic Arrest (AID 2282918). The conditions noted are these: high-content imaging, actives raise or lower the signal. Put shortly:
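HepG2 cells treated 72 h at 0.39–200 uM, 0.5% DMSO final; formaldehyde-fixed, stained with Hoechst 33342 and phospho-histone H3 antibody, imaged by high-content fluorescence; bidirectional fit versus DMSO.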

Test [5] in a line: APR_HepG2_MicrotubuleCSK_72hr: Apredica 72-hour HepG2 Assay for Microtubule CSK Stabilty (AID 2282919). Particulars: HepG2 microtubule cytoskeleton, high-content imaging, actives raise or lower the signal. The essentials:
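HepG2 cells were exposed 72 hr to compound at 0.39–200 uM in duplicate (0.5% DMSO final), then fixed and permeabilized. Alpha-tubulin immunofluorescence was imaged by high-content microscopy, with bidirectional fitting against DMSO and taxol as positive control.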

Test [6] in a line: APR_HepG2_P-H2AX_24hr: Apredica 24-hour HepG2 Assay for H2AX Phosphorylation (AID 2282920). The conditions noted are these: high-content imaging, actives raise or lower the signal. Put shortly:
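HepG2 cells dosed 24 h at 0.39–200 uM (10 points, duplicate, 0.5% DMSO final). Formaldehyde-fixed and permeabilized, then immunostained for phospho-H2A.x with Hoechst. Fluorescence quantified by high-content imaging, fitted bidirectionally versus DMSO.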

A short description of test [7]: APR_HepG2_StressKinase_24hr: Apredica 24-hour HepG2 Assay for Stress Kinase (AID 2282922). The conditions noted are these: HepG2 stress kinase (phospho-c-Jun) imaging, actives raise or lower the signal. The essentials: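 HepG2 cells exposed 24 h to 0.39–200 uM compound in duplicate (0.5% v/v DMSO final). Cells fixed in 3.7% formaldehyde, permeabilized and immunostained for phospho-c-Jun; read by high-content fluorescence imaging, fitted bidirectionally against DMSO.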

A short description of test [8]: APR_HepG2_p53Act_72hr: Apredica 72-hour HepG2 Assay for p53 Activation (AID 2282923).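 Note: average cellular p53 protein immunofluorescence intensity in HepG2 cells.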 Particulars: high-content imaging, actives raise or lower the signal. Put shortly: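 10-pt conc. 0.39–200 uM, duplicate, 0.5% DMSO; 72 hr exposure; 3.7% formaldehyde fix, 0.5% Triton perm; sheep anti-p53/Cy5 + Hoechst; ArrayScan 20x, 6 images/well; gain/loss fit vs DMSO.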
Test [9] can be described thus: APR_HepG2_MitoMass_72hr: Apredica 72-hour HepG2 Assay for Mitochondrial Mass (AID 2282924).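 Note: MitoTracker Red CMXRos stain intensity per cell imaged as mitochondrial mass.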 The conditions noted are these: high-content imaging, actives raise or lower the signal. The essentials: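 HepG2 cells dosed 72 hr at 0.39–200 uM (0.5% DMSO), in duplicate. MitoTracker Red CMXRos 250 nM loaded 30 min before formaldehyde fixation; high-content fluorescence imaging, bidirectional fit versus DMSO.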

Test [10] can be described thus: APR_HepG2_NuclearSize_72hr: Apredica 72-hour HepG2 Assay for Nuclear Size (AID 2282925). Particulars: high-content imaging, actives raise or lower the signal. Put shortly: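 HepG2 cells dosed 72 h at 0.39–200 uM (10 concentrations, duplicate) in 0.5% v/v DMSO final. Fixed, Hoechst 33342-stained nuclei imaged; nuclear diameter measured by automated image analysis. Bidirectional fit versus DMSO.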

Test [11] can be described thus: ATG_CRE_CIS: Attagene CIS-FACTORIAL HepG2 Assay for human cAMP Responsive Element (CRE) binding protein 3 (AID 2282926). The conditions noted are these: HepG2 CRE cis-reporter, Attagene multiplexed mRNA; actives raise or lower the signal. Put shortly: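 HepG2 cells transiently transfected with cis-element-driven multiple reporter transcription units; CRE reporter mRNA measured 24 h after dosing by RT-PCR, 6-FAM labelling, HpaI digestion and capillary electrophoresis. Bidirectional fit versus DMSO baseline.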

The target in test [12] is CCAAT/enhancer-binding protein beta (Homo sapiens) (UniProt P17676). As to the kind of experiment: ATG_C_EBP_CIS: Attagene CIS-FACTORIAL HepG2 Assay for human CCAAT/Enhancer Binding Protein (C/EBP) beta (AID 2282927). Particulars: HepG2 Attagene cis-factorial transcription factor reporter; actives raise or lower the signal. Put shortly:
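HepG2 transiently transfected with multiplexed reporter units under cis-regulatory promoters reporting endogenous C/EBPb activity. After 24 h exposure, reporter mRNA assayed by RT-PCR, fluorescent labelling, HpaI digestion and capillary electrophoresis; bidirectional fitting versus DMSO.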

Test [13] is described as follows: ATG_CMV_CIS: Attagene CIS-FACTORIAL HepG2 Assay for human CMV (Internal Marker) (AID 2282928).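 Note: endpoint acts as a background internal control marker rather than a target.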 The conditions noted are these: HepG2 CMV promoter reporter, transcription factor profiling; actives raise or lower the signal. Put shortly: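 Cell system: HepG2, transiently transfected multiple reporter units under cis promoters. Exposure: 24 h. Detection: RT-PCR, FAM labeling, HpaI digestion, capillary electrophoresis. Analysis: bidirectional, DMSO baseline.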

Test [14] is described as follows: ATG_DR4_LXR_CIS: Attagene CIS-FACTORIAL HepG2 Assay for human Liver X Receptor (LXR), DR4 submotif (AID 2282929). Particulars: HepG2 Attagene DR4 cis-reporter, mRNA transcription; actives raise or lower the signal. The essentials: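 Cells were transfected with multiple reporter transcription units, exposed to chemicals for 24 hours, then lysed for RNA. Reporter mRNA induction was measured by RT-PCR with capillary electrophoresis detection and fitted in both directions relative to DMSO.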

For test [15], the target named is Aryl hydrocarbon receptor (Homo sapiens) (UniProt P35869). As to the kind of experiment: ATG_Ahr_CIS: Attagene CIS-FACTORIAL HepG2 Assay for human Aryl Hydrocarbon Receptor (Ahr) (AID 2282930). The conditions noted are these: HepG2 AhR cis-factorial reporter transcription; actives raise or lower the signal. Put shortly:
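HepG2 cells transiently transfected with cis-element-driven multiplexed reporter units; endogenous AhR activity read as reporter mRNA 24 h after dosing, via RT-PCR, 6-FAM labelling, HpaI digestion and capillary electrophoresis. Bidirectional fit relative to DMSO.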

Test [16] is described as follows: ATG_AP_1_CIS: Attagene CIS-FACTORIAL HepG2 Assay for human Activator Protein 1 (AP-1) (AID 2282931). Particulars: HepG2 Attagene cis-factorial AP-1 reporter mRNA; actives raise or lower the signal. The essentials:
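Endogenous transcription-factor activity in human HepG2 liver cells is read through a cis-promoter reporter transcript, sampled 24 h after dosing. Detection uses RT-PCR with capillary electrophoresis; values come from bidirectional fitting relative to DMSO.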

Test [17] can be described thus: ATG_AP_2_CIS: Attagene CIS-FACTORIAL HepG2 Assay for human Activator Protein 2 (AP-2) (AID 2282932). The conditions noted are these: HepG2 AP-2 cis-reporter, Attagene transcription factor profiling; actives raise or lower the signal. Put shortly: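 HepG2 cells transiently transfected with cis-element reporter units and exposed for 24 h. Reporter mRNA measured by RT-PCR, FAM labelling, HpaI digestion and capillary electrophoresis. Changes in either direction fitted relative to DMSO.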

The nature of test [18]: ATG_BRE_CIS: Attagene CIS-FACTORIAL HepG2 Assay for human Bone Morphogenetic Protein (BMP) Response Element (BRE) (AID 2282933). Particulars: HepG2 BMP response element reporter, Attagene transcription factor profiling; actives raise or lower the signal. Put shortly:
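Endogenous transcription factor activity read in transiently transfected HepG2 cells after 24 h chemical exposure. Bidirectional curve fitting against DMSO; readout is reporter transcript level by RT-PCR with capillary electrophoresis of labelled products.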

The target in test [19] is Retinoic acid receptor alpha (Homo sapiens) (UniProt P10276). Put plainly: ATG_DR5_RAR_CIS: Attagene CIS-FACTORIAL HepG2 Assay for human Retinoic Acid Receptor Alpha (RARE), DR5 submotif (AID 2282934).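 For AC50: reporter responds to endogenous RAR alpha beta and gamma in HepG2 not RARA alone.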 The conditions noted are these: HepG2 Attagene cis-factorial RARE DR5 reporter, mRNA; actives raise or lower the signal. Put shortly: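 HepG2 cells transiently transfected with multiplexed reporter units; DR5 cis-element drives reporter through endogenous transcription factors. After 24 h dosing, reporter mRNA quantified by RT-PCR, fluorescent labeling, HpaI digestion and capillary electrophoresis; bidirectional fitting versus DMSO.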

The nature of test [20]: APR_HepG2_StressKinase_72hr: Apredica 72-hour HepG2 Assay for Stress Kinase (AID 2282921). The conditions noted are these: HepG2 stress kinase (phospho-c-Jun) imaging, actives raise or lower the signal. The essentials:
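Dose 0.39–200 uM (10 pts, duplicate), 0.5% DMSO; 72 h; fix 3.7% formaldehyde 30 min RT; Triton permeabilize; anti-phospho-c-Jun/Cy3 + Hoechst 60 min RT; image 20x; fit gain/loss vs DMSO.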

The structures appear in SMILES notation. Active and inactive are the calls of the source. Rule for the calls: active = hit-call score of the fitted dose curve at least 0.9, where 1 is the maximum; inactive = score below 0.9.

Retinoic acid receptor alpha (Homo sapiens), sequence (P10276 whole entry, looked up): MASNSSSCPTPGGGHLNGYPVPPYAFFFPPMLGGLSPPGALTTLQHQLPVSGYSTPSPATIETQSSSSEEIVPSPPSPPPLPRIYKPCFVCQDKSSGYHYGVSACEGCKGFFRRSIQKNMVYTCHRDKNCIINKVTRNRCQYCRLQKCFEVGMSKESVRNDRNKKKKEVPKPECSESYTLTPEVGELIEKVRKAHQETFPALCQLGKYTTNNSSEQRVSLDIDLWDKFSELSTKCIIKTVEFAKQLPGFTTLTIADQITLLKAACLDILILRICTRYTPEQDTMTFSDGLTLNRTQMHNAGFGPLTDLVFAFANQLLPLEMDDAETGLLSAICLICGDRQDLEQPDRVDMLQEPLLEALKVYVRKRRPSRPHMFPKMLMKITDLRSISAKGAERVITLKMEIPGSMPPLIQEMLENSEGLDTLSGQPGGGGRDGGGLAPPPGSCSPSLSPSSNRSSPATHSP
Aryl hydrocarbon receptor (Homo sapiens), sequence (P35869 whole entry, looked up): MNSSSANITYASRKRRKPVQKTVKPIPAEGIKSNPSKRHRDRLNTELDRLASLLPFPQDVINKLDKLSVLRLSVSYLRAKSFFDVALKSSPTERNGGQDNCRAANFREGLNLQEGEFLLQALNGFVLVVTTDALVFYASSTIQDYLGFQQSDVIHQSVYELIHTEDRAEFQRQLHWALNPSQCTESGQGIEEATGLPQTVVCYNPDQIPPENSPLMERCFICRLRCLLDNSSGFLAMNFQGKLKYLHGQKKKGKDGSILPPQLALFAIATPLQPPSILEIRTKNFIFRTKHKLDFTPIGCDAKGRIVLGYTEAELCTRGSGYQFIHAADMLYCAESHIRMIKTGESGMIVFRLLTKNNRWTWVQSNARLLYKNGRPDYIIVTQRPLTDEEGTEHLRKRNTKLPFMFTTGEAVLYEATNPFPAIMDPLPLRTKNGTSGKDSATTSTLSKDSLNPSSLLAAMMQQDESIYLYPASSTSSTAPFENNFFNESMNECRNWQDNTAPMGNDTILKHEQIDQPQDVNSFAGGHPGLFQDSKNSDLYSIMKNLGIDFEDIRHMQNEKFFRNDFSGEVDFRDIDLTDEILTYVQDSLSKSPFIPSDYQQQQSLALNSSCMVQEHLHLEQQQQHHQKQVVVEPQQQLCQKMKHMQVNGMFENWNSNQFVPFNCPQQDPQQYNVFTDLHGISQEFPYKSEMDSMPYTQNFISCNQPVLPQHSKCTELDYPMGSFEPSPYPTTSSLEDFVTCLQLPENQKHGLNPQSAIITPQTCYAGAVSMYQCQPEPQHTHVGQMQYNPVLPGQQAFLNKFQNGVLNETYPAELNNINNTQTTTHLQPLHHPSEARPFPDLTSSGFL
CCAAT/enhancer-binding protein beta (Homo sapiens), sequence (P17676 whole entry, looked up): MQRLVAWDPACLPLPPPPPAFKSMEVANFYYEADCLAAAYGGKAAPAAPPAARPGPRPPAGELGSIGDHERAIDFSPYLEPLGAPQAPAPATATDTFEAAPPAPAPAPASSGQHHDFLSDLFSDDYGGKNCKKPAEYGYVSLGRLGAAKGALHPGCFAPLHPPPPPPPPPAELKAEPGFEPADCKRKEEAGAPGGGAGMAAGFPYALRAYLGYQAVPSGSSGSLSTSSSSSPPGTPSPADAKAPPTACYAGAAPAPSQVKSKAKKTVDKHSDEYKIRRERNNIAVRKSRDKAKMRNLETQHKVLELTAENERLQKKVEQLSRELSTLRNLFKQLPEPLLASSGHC

With `CSC(=O)c1c(C(F)F)nc(C(F)(F)F)c(C(=O)SC)c1CC(C)C`, the half-maximal activity concentration (AC50) in test [1] was 73.9 µM (active); in test [4] it was 67.7 µM (active); in [5], 64.6 µM (active); in test [14] it was 4.51 µM (active); in test [15] it was 81.5 µM (active); in test [19], 1.28 µM (active). For the same compound, the compound was called inactive in test [2], in [3], in test [6], in test [7], in test [8] and in [9]. Further, the compound was called inactive in test [10], in test [11], in test [12], in [13], in test [16] and in [17]. In addition, in [18], the compound was called inactive.
Take `COP(=S)(OC)Oc1ccc([N+](=O)[O-])c(C)c1`: the AC50 in [1] is 87.9 µM (active); in [11], 17.8 µM (active); in test [18] it was 32.7 µM (active). Moreover, the result in [2], in test [3], in [4], in [5], in test [6] and in test [20] was inactive. Moreover, the outcome in test [7], in test [8], in [9], in test [10], in [12] and in test [13] was inactive. Further, the result in test [14], in test [15] and in test [17] was inactive.
On to `CCCCC(C#N)(Cn1cncn1)c1ccc(Cl)cc1` (stereo not drawn), for which the half-maximal activity concentration (AC50) in [1] is 103 µM (active). For the same compound, the compound was called inactive in test [2], in [3], in test [4], in [5], in test [6] and in test [20]. Besides, the call in test [7], in [8], in test [9], in test [10], in [11] and in test [12] was inactive. Besides, the call in [13], in test [14], in test [15], in [16], in test [17] and in [18] was inactive. Also, the result in test [19] was inactive.
With `O=C(O)c1c(Cl)ccc2cc(Cl)cnc12`, the result in test [1], in test [2], in test [3], in test [4], in [5] and in test [6] was inactive. Further, the compound was classed as inactive in test [20], in test [7], in test [9], in test [10], in [11] and in test [12]. Further, the result in [13], in [15], in test [17], in test [18] and in test [19] was inactive.
On to `CO/N=C(/C1=NOCCO1)c1ccccc1Oc1ncnc(Oc2ccccc2Cl)c1F`, for which the half-maximal activity concentration (AC50) in test [1] was 6.52 µM (active); in [3], 12.7 µM (active); in test [5] it was 7.25 µM (active); in test [11], 0.858 µM (active); in test [12], 0.794 µM (active); in test [16], 0.481 µM (active). The AC50 in test [18] was 0.918 µM (active). The outcome in [2], in test [4], in test [6], in test [20], in [7] and in test [8] was inactive. Also, the result in test [9], in [10], in test [13], in [14] and in test [17] was inactive.
Regarding `COC(=O)NC(=S)Nc1ccccc1NC(=S)NC(=O)OC`, the AC50 is 26.1 µM (active) in [1]; 41.6 µM (active) in test [9]; 29 µM (active) in test [11]; 28.7 µM (active) in [12]; 73.9 µM (active) in [15]; 26.3 µM (active) in [18]. Besides, the outcome in test [2], in test [3], in [4], in test [5], in test [6] and in test [20] was inactive. Besides, the result in test [7], in test [8], in [10], in [13], in test [14] and in test [17] was inactive.
Turning to `CCNP(=S)(OC)O/C(C)=C/C(=O)OC(C)C` (stereo not drawn), the compound was called inactive in test [1], in [2], in [3], in test [4], in test [5] and in test [6]. For the same compound, the result in test [20], in test [7], in test [8], in [9], in test [10] and in test [11] was inactive. Further, the result in [12], in test [13], in test [17] and in test [18] was inactive. Further, the AC50 in [15] and in test [19] was 13.6 µM (active) throughout.

The values above are taken from PubChem BioAssay (EPA / NIEHS).
